Measurements as given in the supplement of paper PMC10933113.
A number with no mark means an inactive call.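 The calls were made as follows: active = curve rank above 3; inactive = curve rank 0.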

Test system: KeratinoSens (HaCaT ARE-luciferase) cells
Test: Nrf2/ARE luciferase activation call in qHTS KeratinoSens assay (1 = active, 0 = inactive)

| Structure (SMILES) | Nrf2/ARE luciferase activation call |
| --- | --- |
| C[C@H]1[C@@H]2Cc3ccc(O)cc3[C@@]1(C)CCN2C.C[C@H]1[C@@H]2Cc3ccc(O)cc3[C@@]1(C)CCN2C.O=C(O)/C=C/C(=O)O | not active ARE inducer (skin sensitizer alert) |
| CC(=O)[O][Cr]([OH])[O]C(C)=O.CC(=O)[O][Cr]([OH])[O]C(C)=O.CC(=O)[O][Cr]([O]C(C)=O)[O]C(C)=O | not active ARE inducer (skin sensitizer alert) |
| CCCCCCn1cc[n+](C)c1.O=S(=O)([O-])C(F)(F)F | not active ARE inducer (skin sensitizer alert) |
| CCCC[P+](CC)(CCCC)CCCC.CCOP(=O)([O-])OCC | not active ARE inducer (skin sensitizer alert) |
| CC[N+]1(C)CCCC1.O=S(=O)([N-]S(=O)(=O)C(F)(F)F)C(F)(F)F | not active ARE inducer (skin sensitizer alert) |
| CCN(C)C(=O)Oc1cccc([C@H](C)N(C)C)c1.O=C(O)[C@@H](O)[C@H](O)C(=O)O | not active ARE inducer (skin sensitizer alert) |
| CCC(COC(=O)c1cc(OC)c(OC)c(OC)c1)(c1ccccc1)N(C)C.O=C(O)/C=C\C(=O)O (configuration not stated) | not active ARE inducer (skin sensitizer alert) |
| CCCn1cc[n+](C)c1.O=S(=O)([N-]S(=O)(=O)C(F)(F)F)C(F)(F)F | not active ARE inducer (skin sensitizer alert) |
| CCCCCCCCCCCC(=O)O.OCCN(CCO)CCO | not active ARE inducer (skin sensitizer alert) |
| CC(C)=CCN1CC[C@@]2(C)c3cc(O)ccc3C[C@@H]1[C@@H]2C.O=C(O)CCC(=O)O | not active ARE inducer (skin sensitizer alert) |
| CCCC[N+]1(C)CCCC1.O=S(=O)([N-]S(=O)(=O)C(F)(F)F)C(F)(F)F | not active ARE inducer (skin sensitizer alert) |
| CCC[N+]1(C)CCCC1.O=S(=O)([N-]S(=O)(=O)C(F)(F)F)C(F)(F)F | not active ARE inducer (skin sensitizer alert) |
| O=C(O)c1ccccc1O.OCCN(CCO)CCO | not active ARE inducer (skin sensitizer alert) |
| CCCCn1cc[n+](C)c1C.O=S(=O)([N-]S(=O)(=O)C(F)(F)F)C(F)(F)F | not active ARE inducer (skin sensitizer alert) |
| O=C(O)CC(O)(CC(=O)O)C(=O)O.Oc1cccc2cccnc12 | active ARE inducer (skin sensitizer alert) |
| CCC[n+]1ccn(C)c1C.O=S(=O)([N-]S(=O)(=O)C(F)(F)F)C(F)(F)F | not active ARE inducer (skin sensitizer alert) |
| CC[S+](CC)CC.O=S(=O)([N-]S(=O)(=O)C(F)(F)F)C(F)(F)F | not active ARE inducer (skin sensitizer alert) |
| CCn1cc[n+](C)c1.O=S(=O)([N-]S(=O)(=O)C(F)(F)F)C(F)(F)F | not active ARE inducer (skin sensitizer alert) |
| CC[S+](C)CC.O=S(=O)([N-]S(=O)(=O)C(F)(F)F)C(F)(F)F | not active ARE inducer (skin sensitizer alert) |
| C[N+](C)(C)CCO.O=S(=O)([N-]S(=O)(=O)C(F)(F)F)C(F)(F)F | not active ARE inducer (skin sensitizer alert) |
| CCCC[N+](C)(C)C.O=S(=O)([N-]S(=O)(=O)C(F)(F)F)C(F)(F)F | not active ARE inducer (skin sensitizer alert) |
| C[C@H](CN1CCOCC1)C(C(=O)N1CCCC1)(c1ccccc1)c1ccccc1.O=C(O)[C@H](O)[C@@H](O)C(=O)O | not active ARE inducer (skin sensitizer alert) |
